# Data taken from PMC13541613, “GHT-SELEX demonstrates unexpectedly high intrinsic sequence specificity and complex DNA binding of many human transcription factors”.
# Experiments:
# Assay in all cases: HT-SELEX; 20 mM HEPES pH 7, 140 mM KCl, 5 mM NaCl, 1 mM K2HPO4, 2 mM MgSO4, 100 uM EGTA, ZnSO4, 0.1% Tween20; room temperature, 1 h; high values mean tight binding
# Settings in all cases: protein: ivt; tags: eGFP (N-terminal); dsDNA, one strand shown
# [1] = target: ZNF721 full-length (Homo sapiens, UniProt Q8TF20-2 1-923)
# Sequence of ZNF721 full-length (Q8TF20 other isoform, or with tags, fused parts or gaps): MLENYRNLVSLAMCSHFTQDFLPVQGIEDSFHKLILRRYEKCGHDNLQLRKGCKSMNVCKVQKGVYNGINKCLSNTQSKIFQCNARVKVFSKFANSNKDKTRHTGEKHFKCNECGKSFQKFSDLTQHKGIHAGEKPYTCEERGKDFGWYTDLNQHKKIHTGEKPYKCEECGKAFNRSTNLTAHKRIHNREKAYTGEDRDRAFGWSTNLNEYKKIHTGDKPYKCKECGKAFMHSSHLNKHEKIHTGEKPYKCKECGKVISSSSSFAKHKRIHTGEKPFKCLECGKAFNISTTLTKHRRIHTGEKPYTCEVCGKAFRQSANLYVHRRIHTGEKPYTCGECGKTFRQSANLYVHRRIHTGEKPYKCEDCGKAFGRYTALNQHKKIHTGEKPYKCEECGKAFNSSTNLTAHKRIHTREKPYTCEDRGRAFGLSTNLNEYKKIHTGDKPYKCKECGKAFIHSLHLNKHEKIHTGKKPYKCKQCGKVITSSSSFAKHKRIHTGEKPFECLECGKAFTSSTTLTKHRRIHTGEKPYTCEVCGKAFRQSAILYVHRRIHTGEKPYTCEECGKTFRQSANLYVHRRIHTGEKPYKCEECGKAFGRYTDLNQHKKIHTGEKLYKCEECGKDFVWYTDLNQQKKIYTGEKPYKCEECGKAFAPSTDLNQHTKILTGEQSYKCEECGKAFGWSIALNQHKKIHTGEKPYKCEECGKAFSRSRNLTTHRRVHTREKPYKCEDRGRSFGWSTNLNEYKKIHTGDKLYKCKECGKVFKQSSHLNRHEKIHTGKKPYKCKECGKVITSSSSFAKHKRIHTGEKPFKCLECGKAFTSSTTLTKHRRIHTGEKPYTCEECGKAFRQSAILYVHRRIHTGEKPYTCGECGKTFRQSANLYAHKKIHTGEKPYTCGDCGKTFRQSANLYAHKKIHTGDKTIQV
# Outline: (§1)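 In HEPES/KCl low-stringency buffer with Tween20, a bead-immobilised tagged transcription factor (full-length or DNA-binding-domain fragment, from HEK293 lysate or cell-free extract) was incubated with a randomized 40-base DNA library for 1 h at room temperature. DNA retained after washing was heat-eluted, amplified by PCR over successive cycles and Illumina-sequenced, giving ~3 million 60 bp reads per sample. The reported binding signal, a relative k-mer count in those selected reads, rises with tighter binding.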
# [2] = target: ZNF721 DBD1 (Homo sapiens, UniProt Q8TF20-2 29-461)
# Sequence of ZNF721 DBD1 (Q8TF20 17-449): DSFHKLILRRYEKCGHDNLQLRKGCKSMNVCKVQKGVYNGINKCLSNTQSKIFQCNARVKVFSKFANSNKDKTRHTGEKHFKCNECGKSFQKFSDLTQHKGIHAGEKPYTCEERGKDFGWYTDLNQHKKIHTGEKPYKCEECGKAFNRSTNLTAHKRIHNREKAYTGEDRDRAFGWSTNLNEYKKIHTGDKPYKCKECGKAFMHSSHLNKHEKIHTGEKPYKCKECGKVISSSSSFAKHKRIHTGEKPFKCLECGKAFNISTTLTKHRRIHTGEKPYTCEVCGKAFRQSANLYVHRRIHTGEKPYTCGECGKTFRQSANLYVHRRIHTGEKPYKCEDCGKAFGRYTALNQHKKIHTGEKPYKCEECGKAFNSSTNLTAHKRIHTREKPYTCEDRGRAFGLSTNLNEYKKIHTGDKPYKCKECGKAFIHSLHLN
# Outline: as §1
# [3] = target: ZNF721 DBD2 (Homo sapiens, UniProt Q8TF20-2 395-923)
# Sequence of ZNF721 DBD2 (Q8TF20 383-911): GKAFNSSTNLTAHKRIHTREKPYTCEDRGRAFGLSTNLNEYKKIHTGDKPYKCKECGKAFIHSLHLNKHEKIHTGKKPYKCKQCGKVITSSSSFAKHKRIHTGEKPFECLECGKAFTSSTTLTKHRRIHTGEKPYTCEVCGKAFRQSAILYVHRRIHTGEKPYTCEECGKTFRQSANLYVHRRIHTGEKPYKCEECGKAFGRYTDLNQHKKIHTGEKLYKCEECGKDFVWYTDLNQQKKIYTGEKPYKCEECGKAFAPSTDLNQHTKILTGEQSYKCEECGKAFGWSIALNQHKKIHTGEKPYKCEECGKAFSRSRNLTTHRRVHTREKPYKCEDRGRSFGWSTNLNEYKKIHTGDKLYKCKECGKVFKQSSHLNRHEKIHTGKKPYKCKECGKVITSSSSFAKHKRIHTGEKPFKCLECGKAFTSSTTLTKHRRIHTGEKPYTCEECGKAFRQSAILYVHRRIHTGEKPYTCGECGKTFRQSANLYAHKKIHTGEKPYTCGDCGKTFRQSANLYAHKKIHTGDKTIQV
# Outline: as §1
sequence,measurement,setting,value
CCTTCCCCCC,binding signal,[1],0.104 relative 10-mer count
same,binding signal,[2],0.00472 relative 10-mer count
same,binding signal,[3],0.00264 relative 10-mer count
CCCTCCCCAC,binding signal,[1],0.217 relative 10-mer count
same,binding signal,[2],0.00977 relative 10-mer count
same,binding signal,[3],0.00863 relative 10-mer count
CACCCCCCCA,binding signal,[1],0.16 relative 10-mer count
same,binding signal,[2],0.00716 relative 10-mer count
same,binding signal,[3],0.00443 relative 10-mer count
CAGCCCACCC,binding signal,[1],0.151 relative 10-mer count
same,binding signal,[2],0.00431 relative 10-mer count
same,binding signal,[3],0.0841 relative 10-mer count
CCCACACCCA,binding signal,[1],0.107 relative 10-mer count
same,binding signal,[2],0.00468 relative 10-mer count
same,binding signal,[3],0.00455 relative 10-mer count
CCCCCCCCGC,binding signal,[1],0.151 relative 10-mer count
same,binding signal,[2],0.00399 relative 10-mer count
same,binding signal,[3],0.0024 relative 10-mer count
CACCCACACC,binding signal,[1],0.127 relative 10-mer count
same,binding signal,[2],0.0061 relative 10-mer count
same,binding signal,[3],0.00395 relative 10-mer count
CGACCCCCCC,binding signal,[1],0.113 relative 10-mer count
same,binding signal,[2],0.00427 relative 10-mer count
same,binding signal,[3],0.0018 relative 10-mer count
CACAAAAAAG,binding signal,[1],0.102 relative 10-mer count
same,binding signal,[2],0.00853 relative 10-mer count
same,binding signal,[3],0.0405 relative 10-mer count
CCCTCCCACC,binding signal,[1],0.265 relative 10-mer count
same,binding signal,[2],0.0161 relative 10-mer count
same,binding signal,[3],0.00755 relative 10-mer count
CCTCCCCCCC,binding signal,[1],0.236 relative 10-mer count
same,binding signal,[2],0.0115 relative 10-mer count
same,binding signal,[3],0.00707 relative 10-mer count
CGACCCACCC,binding signal,[1],0.126 relative 10-mer count
same,binding signal,[2],0.00477 relative 10-mer count
same,binding signal,[3],0.00324 relative 10-mer count
AGGGAGGGGG,binding signal,[1],0.15 relative 10-mer count
same,binding signal,[2],0.00628 relative 10-mer count
same,binding signal,[3],0.00384 relative 10-mer count
CCACGCCACC,binding signal,[1],0.105 relative 10-mer count
same,binding signal,[2],0.00353 relative 10-mer count
same,binding signal,[3],0.00443 relative 10-mer count
AAGCTGCACC,binding signal,[1],0.143 relative 10-mer count
same,binding signal,[2],0.0827 relative 10-mer count
same,binding signal,[3],0.0024 relative 10-mer count
CCCCTCCTCC,binding signal,[1],0.154 relative 10-mer count
same,binding signal,[2],0.00794 relative 10-mer count
same,binding signal,[3],0.00515 relative 10-mer count
TGTGTATGAA,binding signal,[1],0.169 relative 10-mer count
same,binding signal,[2],0.203 relative 10-mer count
same,binding signal,[3],0.00228 relative 10-mer count
AGCATACCCA,binding signal,[1],0.391 relative 10-mer count
same,binding signal,[2],0.0246 relative 10-mer count
same,binding signal,[3],0.366 relative 10-mer count
CCCACCACCA,binding signal,[1],0.199 relative 10-mer count
same,binding signal,[2],0.00784 relative 10-mer count
same,binding signal,[3],0.00599 relative 10-mer count
CAAAAAAAAG,binding signal,[1],0.269 relative 10-mer count
same,binding signal,[2],0.0321 relative 10-mer count
same,binding signal,[3],0.108 relative 10-mer count
CACCCACCGC,binding signal,[1],0.103 relative 10-mer count
same,binding signal,[2],0.00463 relative 10-mer count
same,binding signal,[3],0.00455 relative 10-mer count
CCCCAACACC,binding signal,[1],0.114 relative 10-mer count
same,binding signal,[2],0.00417 relative 10-mer count
same,binding signal,[3],0.00324 relative 10-mer count
CCCCCTCCCC,binding signal,[1],0.331 relative 10-mer count
same,binding signal,[2],0.0149 relative 10-mer count
same,binding signal,[3],0.00455 relative 10-mer count
AGCCCCACCC,binding signal,[1],0.106 relative 10-mer count
same,binding signal,[2],0.00312 relative 10-mer count
same,binding signal,[3],0.00959 relative 10-mer count
AGGATACCCT,binding signal,[1],0.106 relative 10-mer count
same,binding signal,[2],0.00527 relative 10-mer count
same,binding signal,[3],0.171 relative 10-mer count
AGGGGGTGGG,binding signal,[1],0.201 relative 10-mer count
same,binding signal,[2],0.0107 relative 10-mer count
same,binding signal,[3],0.00467 relative 10-mer count
CCCGCCTCCC,binding signal,[1],0.183 relative 10-mer count
same,binding signal,[2],0.00954 relative 10-mer count
same,binding signal,[3],0.00156 relative 10-mer count
AGCAGCATAC,binding signal,[1],0.146 relative 10-mer count
same,binding signal,[2],0.00179 relative 10-mer count
same,binding signal,[3],0.164 relative 10-mer count
CCCTCCACCC,binding signal,[1],0.321 relative 10-mer count
same,binding signal,[2],0.0139 relative 10-mer count
same,binding signal,[3],0.00731 relative 10-mer count
AACCCCACCC,binding signal,[1],0.141 relative 10-mer count
same,binding signal,[2],0.00294 relative 10-mer count
same,binding signal,[3],0.00156 relative 10-mer count
AGCTTTTTTC,binding signal,[1],0.449 relative 10-mer count
same,binding signal,[2],0.217 relative 10-mer count
same,binding signal,[3],0.00467 relative 10-mer count
ACCGCCACCC,binding signal,[1],0.111 relative 10-mer count
same,binding signal,[2],0.00335 relative 10-mer count
same,binding signal,[3],0.00192 relative 10-mer count
GCACCCCACC,binding signal,[1],0.104 relative 10-mer count
same,binding signal,[2],0.00284 relative 10-mer count
same,binding signal,[3],0.00491 relative 10-mer count
CTAAAAAAAA,binding signal,[1],0.107 relative 10-mer count
same,binding signal,[2],0.0111 relative 10-mer count
same,binding signal,[3],0.0533 relative 10-mer count
CAGGGTGGGG,binding signal,[1],0.111 relative 10-mer count
same,binding signal,[2],0.00399 relative 10-mer count
same,binding signal,[3],0.00384 relative 10-mer count
CCAAAAAAAA,binding signal,[1],0.211 relative 10-mer count
same,binding signal,[2],0.0171 relative 10-mer count
same,binding signal,[3],0.0966 relative 10-mer count
CACCCCGACC,binding signal,[1],0.113 relative 10-mer count
same,binding signal,[2],0.00335 relative 10-mer count
same,binding signal,[3],0.00216 relative 10-mer count
CCCCCAGCCC,binding signal,[1],0.146 relative 10-mer count
same,binding signal,[2],0.00587 relative 10-mer count
same,binding signal,[3],0.00252 relative 10-mer count
CACCCACCCC,binding signal,[1],0.325 relative 10-mer count
same,binding signal,[2],0.0153 relative 10-mer count
same,binding signal,[3],0.003 relative 10-mer count
CGCTTCATAC,binding signal,[1],0.265 relative 10-mer count
same,binding signal,[2],0.363 relative 10-mer count
same,binding signal,[3],0.0012 relative 10-mer count
CACCCTCCCA,binding signal,[1],0.123 relative 10-mer count
same,binding signal,[2],0.00555 relative 10-mer count
same,binding signal,[3],0.00443 relative 10-mer count
CCCACCCCTA,binding signal,[1],0.119 relative 10-mer count
same,binding signal,[2],0.00431 relative 10-mer count
same,binding signal,[3],0.00324 relative 10-mer count
CCTCCCACCC,binding signal,[1],0.255 relative 10-mer count
same,binding signal,[2],0.0139 relative 10-mer count
same,binding signal,[3],0.00599 relative 10-mer count
CGCCCTCCCC,binding signal,[1],0.172 relative 10-mer count
same,binding signal,[2],0.0066 relative 10-mer count
same,binding signal,[3],0.00252 relative 10-mer count
CCCCGCCCTC,binding signal,[1],0.146 relative 10-mer count
same,binding signal,[2],0.00601 relative 10-mer count
same,binding signal,[3],0.00216 relative 10-mer count
CCCGCCCCGC,binding signal,[1],0.154 relative 10-mer count
same,binding signal,[2],0.00518 relative 10-mer count
same,binding signal,[3],0.00144 relative 10-mer count
ACCCCTCCCC,binding signal,[1],0.189 relative 10-mer count
same,binding signal,[2],0.00688 relative 10-mer count
same,binding signal,[3],0.00216 relative 10-mer count
CCCAAAAAAA,binding signal,[1],0.149 relative 10-mer count
same,binding signal,[2],0.0067 relative 10-mer count
same,binding signal,[3],0.0681 relative 10-mer count
CCACCACCCA,binding signal,[1],0.222 relative 10-mer count
same,binding signal,[2],0.0105 relative 10-mer count
same,binding signal,[3],0.00671 relative 10-mer count
CCACGACCCC,binding signal,[1],0.118 relative 10-mer count
same,binding signal,[2],0.00344 relative 10-mer count
same,binding signal,[3],0.003 relative 10-mer count
GAAAAAAACA,binding signal,[1],0.2 relative 10-mer count
same,binding signal,[2],0.00289 relative 10-mer count
same,binding signal,[3],0.165 relative 10-mer count
AGCATATCCA,binding signal,[1],0.107 relative 10-mer count
same,binding signal,[2],0.0108 relative 10-mer count
same,binding signal,[3],0.102 relative 10-mer count
CCCACCGCCA,binding signal,[1],0.13 relative 10-mer count
same,binding signal,[2],0.00422 relative 10-mer count
same,binding signal,[3],0.00563 relative 10-mer count
CCATCCCCAC,binding signal,[1],0.116 relative 10-mer count
same,binding signal,[2],0.00537 relative 10-mer count
same,binding signal,[3],0.00372 relative 10-mer count
